This is a sample that favours compounds with a hit; in the whole collection about 2.4% have one here.
CHO-K1 Ca ag = counter-screen for M1 agonists: effect in parental CHO-K1 cells | AID 602248 | Fluo-8 calcium fluorescence; scaled to maximal ATP response, vehicle zero | actives 0.48% (n = 360,000) | activation, % at 3 µM; in the data active means activation above about 15%;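 further: untransfected CHO-K1 host cells lacking M1 receptor as counterscreen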
CHRM1 PAM = human CHRM1 positive allosteric modulation; actives 0.088% (n = 360,000); CHO-K1 hM1, Fluo-8 calcium fluorescence, ACh EC20; 0% = ACh EC20, 100% = maximal ACh; P11229; activation, % at 3 µM; in the data active means activation above about 19%, passing the limit was not always enough
Target sequence (P11229 whole entry, looked up): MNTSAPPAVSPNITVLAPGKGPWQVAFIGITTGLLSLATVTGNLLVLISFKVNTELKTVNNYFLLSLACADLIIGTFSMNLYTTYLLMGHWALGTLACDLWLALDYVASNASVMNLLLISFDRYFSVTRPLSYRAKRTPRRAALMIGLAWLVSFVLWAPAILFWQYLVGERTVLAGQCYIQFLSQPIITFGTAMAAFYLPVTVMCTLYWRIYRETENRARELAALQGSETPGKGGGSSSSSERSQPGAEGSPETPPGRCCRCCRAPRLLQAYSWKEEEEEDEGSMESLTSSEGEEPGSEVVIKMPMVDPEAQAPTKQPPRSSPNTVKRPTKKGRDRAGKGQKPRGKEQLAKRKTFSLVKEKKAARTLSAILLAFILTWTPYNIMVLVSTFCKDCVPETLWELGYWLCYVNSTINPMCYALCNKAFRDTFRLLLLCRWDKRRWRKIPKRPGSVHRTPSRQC
CHO-K1 Ca antag = M1 antagonist counterscreen hit in parental CHO-K1 cells. ATP-induced calcium, Fluo-8 fluorescence. actives 0.6% (n = 360,000). inhibition, % at 3 µM. AID 602250;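 active means inhibition above a per-plate cutoff, the plate's mean sample inhibition plus 3 SD, cut at about 24% in these data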;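 further: 0% = DMSO plus EC80 ATP and 100% = DMSO alone without ATP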
M1 antag = human CHRM1 antagonism | actives 1.3% (n = 360,000) | P11229 | inhibition, % at 3 µM | AID 588852 | CHO-K1 hM1, Fluo-8 calcium fluorescence, ACh EC80 antagonist;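 active means percent inhibition above its own plate's cutoff, namely the mean of that plate's compound wells plus 3 SD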;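 further: peak over basal fluorescence ratio during 140 s after agonist addition; 0% = ACh EC80 plus DMSO and 100% = DMSO alone without agonist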
M1 ag = activates human CHRM1 receptor; P11229; CHO-K1 hM1, Fluo-8 calcium fluorescence, agonist mode; 0% DMSO, 100% acetylcholine EC100; activation, % at 3 µM; actives 0.33% (n = 360,000); AID 588814;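 active means activation above the run's mean compound activation plus 3 SD, cut at about 16% in these data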;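 further: peak over basal fluorescence ratio within a 140 s kinetic read after compound addition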
M1 PAM parental = M1 PAM counterscreen hit in parental CHO-K1 cells; actives 0.02% (n = 360,000); ATP EC20, Fluo-8 calcium fluorescence; 0% at ATP EC20, 100% at ATP max; AID 602247; activation, % at 3 µM;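 active means activation above the run cutoff, the mean activation of all test compounds plus 3 SD, cut at about 40% in these data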;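 further: peak over basal fluorescence ratio in a 140 s read after ATP addition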
* marks the source's active call; other numbers are inactive results.

SMILES	CHO-K1 Ca ag	CHRM1 PAM	CHO-K1 Ca antag	M1 antag	M1 ag	M1 PAM parental
O=C(NCCCN1CCC(Cc2ccccc2)CC1)C1CC(=O)N(C2CCCC2)C1 (stereo not drawn)	-0.4	-21.9	4.9	32.8*	-12.4	0.5
Cc1cccc(C(=O)NN2S(=O)(=O)c3ccccc3S2(=O)=O)c1	0.8	5.4	-21.6	32.9*	-2.5	12.5
CC(C)(C)NC(=O)NC(=O)COC(=O)c1ccc(OC(F)F)cc1	-0.1	-1.0	27.7*	3.5	-6.9	-11.0
CC(=O)c1cccc(NC(=O)NCCc2c[nH]c3ccccc23)c1	3.6	-5.0	-7.0	2.0	-1.1	-5.7
CCC(=O)N1CCN(c2ccnc3cc(Cl)ccc23)CC1	1.7	3.6	-11.1	-11.0	-4.3	14.6
Cc1ccccc1-c1nnc(SCC(=O)NCC2CCCO2)o1 (stereo not drawn)	-0.2	8.1	-14.1	-12.9	-1.1	20.1
O=C(c1ccc(OC2CCN(CCc3ccccc3)CC2)cc1)N1CCCCC1CCCO (stereo not drawn)	0.9	-7.6	-8.5	29.8*	-6.5	19.7
CCc1ccc(C(=O)OCC(=O)c2c(N)n(CC(C)C)c(=O)n(C)c2=O)cc1	10.0	-6.8	3.3	16.4	-0.2	-2.4
CCOC(=O)c1c(NC(=S)N2CCN(C)CC2)sc2c1CCN(C(=O)OCC)C2	0.2	14.7	-16.2	-12.0	22.5*	5.2
Cc1c(CCOC(=O)c2cc([N+](=O)[O-])cc([N+](=O)[O-])c2)sc[n+]1CC(=O)c1ccc(Br)cc1	0.4	-26.2	-7.4	80.3*	-9.9	16.6
COc1ccc(Br)c(C(=O)N2CCCC2(C)C(=O)NCC(C)C)c1 (stereo not drawn)	-0.8	15.6	26.7*	-1.5	0.1	-16.4
O=C(N/N=C/c1coc2ccccc2c1=O)c1cn(-c2ccccc2)nc1-c1ccc(F)cc1	-0.5	-5.3	0.8	4.4	-3.0	-11.3
CC(=O)N1c2ccc(S(=O)(=O)NCC3CCC(C(=O)Nc4cccc(C)n4)CC3)cc2CC1C (stereo not drawn)	13.5	-10.8	0.9	15.8	2.6	2.7
Cc1cc(C)nc(SCCCNCc2ccc(Br)cc2)n1	2.5	-10.0	7.0	7.6	27.2*	-14.5
CCOC(=O)CCN(C(=O)Nc1ccccc1)C1CCCCC1	0.4	-5.0	-8.1	1.1	-2.6	9.2
COc1c(Br)cc(Br)cc1/C=N/NC(=O)c1ccncc1	15.3*	4.2	0.7	-3.2	-4.6	2.7
CCN(CC)CC(C)(C)C(=O)/C=C/c1ccc(/C=C/C(=O)C(C)(C)CN(CC)CC)cc1	0.1	-8.9	24.6*	15.4	-8.2	-9.1
O=C(Cc1ccc(Cl)cc1)Nc1ccncc1	8.6	5.2	10.2	-7.2	-1.2	-6.1
O=C(c1ccco1)N1CCN(c2ccc(Cl)cc2)CC1	0.9	6.1	-6.9	-11.1	11.8	15.2
Oc1ccccc1N1CCN(c2ccc3ccccc3n2)CC1	7.8	-5.3	-13.5	6.7	5.8	17.7
CC1CCc2nn(CC(=O)N3CCc4ccccc43)cc2C1 (stereo not drawn)	0.9	-34.5	5.6	101.8*	-13.6	9.3
Cc1cccc(C(C)(C)C)c1OCCCCN1CCCC1	2.5	-2.6	-7.0	-4.3	16.0*	21.5
CC12CCC(=O)N1C(C(=O)Nc1cc(S(=O)(=O)N3CCCCCC3)ccc1OCC(F)(F)F)CS2 (stereo not drawn)	0.7	-5.4	-7.7	12.2	-6.0	6.0
Cc1cc(Cl)ccc1C(O)c1ncc(-c2ccc(C(F)(F)F)cc2)[nH]1 (stereo not drawn)	1.2	-1.1	3.6	-1.2	-3.7	7.2
O=C(NNC(=O)c1cc(-c2cccnc2)nc2ccccc12)Nc1ccc(Cl)cc1	14.5	-18.3	29.0*	62.5*	2.9	-15.7
SMILES	CHO-K1 Ca ag	CHRM1 PAM	CHO-K1 Ca antag	M1 antag	M1 ag	M1 PAM parental
CCN1C(=O)[C@H]2[C@@H](c3ccc(-c4cccc(Cl)c4)cc3)N[C@@](C)(C(=O)OC)[C@H]2C1=O	0.3	5.3	-7.0	-13.5	-3.0	20.4
Cc1nn2cnnc2c(C)c1Cc1c(F)cccc1Cl	1.2	6.3	-9.2	-7.0	-0.2	10.3
COc1cccc(-c2cc(C(=O)NCc3ccco3)c3ccccc3n2)c1	3.2	-10.5	-3.8	5.8	-3.9	6.8
O=C1c2cccc3c([N+](=O)[O-])ccc(c23)C(=O)N1c1nccs1	-0.3	-13.7	21.1	24.0*	-7.0	-7.6
CC(Oc1ccc(Cl)cc1)C(=O)Nc1ccc(S(=O)(=O)N2CCOCC2)cc1 (stereo not drawn)	36.2*	-3.3	5.0	8.4	38.0*	13.5
O=[N+]([O-])c1ccccc1/C=N\N1CCN(c2ccccc2)CC1	27.8*	-11.7	1.4	-0.3	-7.0	7.0
COc1ccc(/C=C2\CC/C(=C\c3ccc(OC)c(OC)c3)C2=O)cc1OC	2.4	-2.2	3.2	3.3	-2.0	-5.1
CCc1nn(CC(=O)NCCCN2CCc3ccccc3C2)c(=O)c2cc3sccc3n12	0.3	-33.0	-10.3	43.7*	-13.5	14.0
CCN(CC)CCOC(=O)c1ccc(NC(=O)c2ccc(Cl)c(S(=O)(=O)N3CCCCCC3)c2)cc1	1.6	-20.8	3.6	97.8*	-4.1	-5.9
Cc1ccc(-n2nc3c(c2NC(=O)CC(C)C)CS(=O)(=O)C3)cc1	0.5	2.5	5.8	4.0	-1.6	-13.9
COc1cccc(C(=O)NC(=S)Nn2cnnc2)c1OC	0.2	11.6	-15.5	-11.2	-4.8	-0.1
CCOC(=O)N1CCC(N2CCN(S(=O)(=O)c3ccc(Cl)cc3)CC2)CC1	1.7	-14.9	-3.7	-0.9	39.4*	21.9
OCc1nc2c(ccc3ccccc32)[nH]1	0.1	9.3	-13.9	-16.9	0.0	4.3
O=C(Nc1ccncc1)Nc1cccc(C(F)(F)F)c1	14.4	-3.4	23.4	7.3	8.1	-19.8
COc1ccc(-c2cc(C(=O)N3CCN(c4ccccc4F)CC3)c3ccccc3n2)c(OC)c1	6.3	-8.9	8.2	28.7*	0.1	-7.0
O=C(Nc1ccc(Cl)c(C(F)(F)F)c1)[C@@H]1CC=C[C@@H]2CCN(C3CC3)C(=O)[C@@H]21	-0.3	5.9	-2.7	-4.0	-8.1	47.4*
CCOC(=O)C1=C[C@@H](CC)N(S(=O)(=O)c2ccc([N+](=O)[O-])cc2)[C@H]1c1ccccc1	4.6	-14.7	5.6	17.1	-6.1	15.8
OC(C#Cc1ccccc1)(c1ccccc1)c1ccccc1	0.2	12.1	-18.5	-31.3	-5.7	15.9
Cc1cccc(C(=O)OCC(=O)c2ccc3c(c2)NC(=O)CO3)c1	7.4	-11.8	-8.0	4.1	2.4	7.2
COc1ccc(C2/C=C\CN(C(=O)C3CC3)CC(=O)N2Cc2ccc(F)cc2)cc1 (stereo not drawn)	-0.5	-15.0	24.9*	25.3	-3.4	-21.0
